# Screen size: about 48,000 compounds; about 13,000 (27%) showed an effect of 50% or more. The list shows a part of the results.
# Tested on: Wolbachia pipientis
# Assay: Anti-Wolbachia Cell-Based Screen
# Assay type: functional
# Design: scale not given: in the data most compounds retested in dose-response had high values
# Settings: 5 µM
row,Compound,Percent Effect
1,CCCN1CCCC1c1ccc(C(=O)N2CCOCC2)s1 (stereo not given),-8.147%
2,CS(=O)(=O)N1CC2(CCN(Cc3ccccn3)C2)Cc2ccccc21 (stereo not given),111%
3,O=C(CCNc1ncccn1)NCc1ccc(Br)s1,9.501%
4,Cn1nccc1-c1cnc2n1CCC21CCN(C(=O)C2(C)CC2)CC1,98.02%
5,CC(C)Cn1cc(C(=O)NC2CCS(=O)(=O)C2)c2ccccc2c1=O (stereo not given),107.3%
6,CCc1cnc(C)nc1NCCSc1nnc(C)n1CC,-6.357%
7,Cc1cnc(N2CCCn3c(nnc3Cn3cccn3)C2)nc1,-6.744%
8,COc1ccc(OCC(=O)NC(C)c2ccc(F)cc2)c(C(=O)O)c1 (stereo not given),-8.723%
9,O=C(NC1(c2nnn(CC3CCCO3)n2)CCCC1)c1ccccc1 (stereo not given),-21.33%
10,CCC(C)(C)NC(=O)Cn1cc(C(N)=O)c(-c2ccccc2)n1,-8.057%
11,CCN(C)C(=O)c1ccc(N2CCC(Oc3cccc(F)c3)CC2)nc1,-6.141%
12,Cc1nn(CCO)c(C)c1CNC1CCOc2ccccc21.Cl (stereo not given),-2.726%
13,CC(=O)NCC(=O)N1CCCC1c1ccc(CN2CCOCC2)cn1 (stereo not given),87.68%
14,CC(C(=O)O)N1CC2(CCC1=O)CCN(CCSc1ccccc1)CC2 (stereo not given),-16.96%
15,COc1c(CNCc2ccc(N3CCOCC3)cc2)c(C)nn1C,-35.64%
16,CCOCCCNC(=O)CN(c1ccc(F)c(F)c1)S(C)(=O)=O,103.3%
17,Cc1nn(C)cc1CN1CCc2nc3sccc3c(=O)n2CC1,108%
18,Cc1ccc(C(=O)NS(=O)(=O)Cc2ccon2)c(C)c1,-32.05%
19,CCC(CO)N(Cc1cccs1)C(=O)CSC (stereo not given),-12.18%
20,O=C(O)C(F)(F)F.O=C1[C@H]2CN(S(=O)(=O)c3ccccc3)C[C@H]2CN1Cc1cccnc1,108.5%
21,O=S(=O)(NCCc1c[nH]c2cc(F)ccc12)C1CCOC1 (stereo not given),22.23%
22,CCCc1n[nH]c(C2CN(CCCS(C)(=O)=O)CCO2)n1 (stereo not given),8.162%
23,Cc1nc2c(c(NCc3nc4ccccc4s3)n1)CCNCC2,4.643%
24,CN(C)C(=O)CCS(=O)(=O)Cc1ccn(-c2cccc(F)c2)n1,-10.5%
25,COc1ccsc1C(=O)NC1CCN(c2cccc(F)c2)CC1,98.27%

row,Compound,Percent Effect
1,Cc1ccc(C(=O)Nc2cnn(CC(=O)NC3CCCC3)c2)c(=O)[nH]1,-2.747%
2,CN1CCC2(Cc3ccccc3CN(C(=O)c3ccc(Cl)cc3)C2)C1 (stereo not given),111.1%
3,Cc1ccc(F)c(NS(=O)(=O)c2cc3c(c(C(=O)O)c2)OCCO3)c1,118.3%
4,CCN(CC)CCn1ccnc1-c1[nH]cnc1C,9.707%
5,CC(C)c1nnc2n1CCN(C(=O)c1ccc3c(c1)NC(=O)CO3)C2,2.374%
6,O=C(C1CCS(=O)(=O)CC1)N1CCC(Cc2ccc(F)cc2)CC1,-5.215%
7,O=C(CN1C=Nc2ccccc2S1(=O)=O)NCCc1cccs1,3.571%
8,CN1CCN(C[C@H]2OC[C@@H]3CCN(C(=O)c4cnccn4)C[C@@H]32)CC1.O=C(O)C(F)(F)F.O=C(O)C(F)(F)F,-7.535%
9,Cc1ccc(CN2C[C@@H]3COC[C@@H](NS(C)(=O)=O)[C@@H]3C2)o1.O=C(O)C(F)(F)F,-14.86%
10,O=C(O)C(F)(F)F.O=C1COC2(CCN(c3cccc(F)c3)CC2)CN1Cc1ccccn1,-8.645%
11,O=C(CC1CC1)N1CCN(Cc2ccncc2)c2ncccc2C1.O=C(O)C(F)(F)F.O=C(O)C(F)(F)F,106.6%
12,CCCn1cc(C(=O)NC(C)c2c(C)nn(CC)c2C)c(C)n1 (stereo not given),107.4%
13,Cn1cccc1C(O)CNS(=O)(=O)c1ccccc1Br (stereo not given),6.296%
14,CC(=O)N1CCN(c2cc(CCNC(=O)C(C)C)nc(C3CC3)n2)CC1,74.84%
15,NC(=O)C1CCN(C(=O)CCCc2ccc(Cl)c(Cl)c2)CC1,-6.164%
16,O=C(Nc1cc(C(F)(F)F)c[nH]c1=O)N1CCOCC1,95.88%
17,Cn1c(C(F)(F)F)nn(CCNC(=O)CCc2ccccc2)c1=O,8.562%
18,COc1ccccc1OCCNC(=O)NCC(C)C,-1.191%
19,COCC(=O)N1CCC2(C1)c1ccccc1S(=O)(=O)N2C (stereo not given),99.03%
20,CC1(C)[C@H]2CC=C(CN3CCCn4nc(CNS(C)(=O)=O)cc4C3)[C@@H]1C2,-5.008%
21,CCc1ccc(CN2CCCCC2c2n[nH]cc2-c2cc(C)no2)cc1.Cl (stereo not given),131.5%
22,Cc1ccc2c(-c3nc4c([nH]3)CCNC4C(=O)O)cccc2n1 (stereo not given),0.6964%
23,CC(=O)NCc1nc(Cc2cccc(Cl)c2)nn1C1CCN(C)CC1,14.05%
24,CCCc1cnc(C)nc1NCCc1nc(C)cc(=O)[nH]1,11.65%
25,CCn1cc(CNCc2ccc(C(=O)OC)cc2)c(C)n1,153.8%

row,Compound,Percent Effect
1,CCNc1ncc(C(=O)NCCc2csc(CSC)n2)cn1,-1.673%
2,CC(C(=O)N1CCc2sccc2C1)N1CCCN(C2CC2)CC1 (stereo not given),6.579%
3,Cc1cc(C(=O)N2CCCC2)ccc1NS(C)(=O)=O,-1.573%
4,COc1cccc(-n2ccc3nc(N4CCCC4)ncc3c2=O)c1,-5.391%
5,COc1c(CNCc2ccccc2-n2ccnc2)c(C)nn1C,-0.9457%
6,CCSCCC(=O)Nc1ncn(Cc2ccccc2)n1,-26.44%
7,NC(=O)C1CCN(C(=O)NCc2ccc(-c3ccn[nH]3)cc2)CC1,110.5%
8,CCOCC1CC2(CCN(C(=O)c3ccccn3)CC2)CO1.O=C(O)C(F)(F)F (stereo not given),-17.18%
9,CC(C)c1cc(C(=O)NCC2(C(N)=O)CCOCC2)nn1C(C)(C)C,-12.39%
10,c1cnnc(N2CCCC2CNc2nc3ccccc3o2)c1 (stereo not given),0.7954%
11,O=C(NCC1CC1)[C@H]1C[C@@H]2CCN(CCc3ccccc3)C[C@H]2O1.O=C(O)C(F)(F)F,16.57%
12,Cc1nc2n(n1)CC(NCc1nc(-c3cccs3)no1)CC2 (stereo not given),-19.82%
13,CC/C=C(/C)C(=O)NCc1ccnc(OC)c1,-6.401%
14,Cc1ccc(-c2noc([C@H](N)CC(C)C)n2)nn1,0.7851%
15,Cc1ccc2cccc(Oc3nc(C)c(C(=O)O)s3)c2n1,111%
16,O=C1N(Cc2ccc(F)cc2)CCCC12CCN(C1CCSCC1)C2 (stereo not given),-0.8017%
17,Cc1cccc(C(=O)N2C[C@@H]3CCN(C(C)C)C[C@@H]3C2)c1.O=C(O)C(F)(F)F,-3.353%
18,CN(CC(N)=O)CC(=O)N(C1=CCCCC1)C1CC1,-2.779%
19,CCc1cnc(C)nc1N(C)CCCc1cnn(C)c1,93.68%
20,c1ccc(Cn2cccn2)c(CN2CCCCC2CCn2ccnc2)c1 (stereo not given),-5.854%
21,Cc1cc(N2CCC(Cc3ncccn3)C2)ncn1 (stereo not given),90.07%
22,CC(=O)N1CCCC1c1cncc(Oc2ccc(F)cc2)n1 (stereo not given),97.95%
23,CCS(=O)(=O)N1CC[C@H]2OCC[C@@]2(C(=O)NC)C1,-10.89%
24,COc1ccc2cc(C(=O)N3CCCCC3CC(N)=O)[nH]c2c1 (stereo not given),-6.391%
25,CC(CO)(NC(=O)Nc1nnc(C2CC2)s1)C1CCCCC1 (stereo not given),-9.055%

row,Compound,Percent Effect
1,Cc1nc(CC(C)C)sc1C(=O)N1CCC(C2(C)OCCO2)CC1,1.957%
2,COCC1c2c(cnn2C)CCN1Cc1ccc(F)cc1.O=C(O)C(F)(F)F.O=C(O)C(F)(F)F (stereo not given),5.645%
3,CCNC(=O)C(C)Oc1ccc(N(C)S(C)(=O)=O)cc1 (stereo not given),35.45%
4,CCc1nc(CN(C)CC2CCN(CC(C)O)CC2)no1 (stereo not given),-10.69%
5,CCN(CC)[C@@H]1CN(Cc2cnn(C)c2)[C@@H]2COC[C@H]12,6.266%
6,Cc1cc(C2CCCN(C(=O)c3cnccn3)C2)ccn1 (stereo not given),-6.489%
7,CC1CCN(CC(O)Cn2cnc3ccc(Cl)cc3c2=O)CC1 (stereo not given),-0.72%
8,OC1(CNCCc2nc(Cc3ccccc3)no2)CNCCOC1 (stereo not given),14.79%
9,O=C(CNC(=O)N1CCc2c([nH]c3ccc(Cl)cc23)C1)N1CCOCC1,10.93%
10,Cc1ccc(N2CC[C@@H]3O[C@@H](COCc4cccnc4)CC[C@@H]32)nn1.O=C(O)C(F)(F)F.O=C(O)C(F)(F)F,4.893%
11,CCC1(C(=O)O)CCCN(CCOCc2ccccc2)C1 (stereo not given),2.602%
12,Cc1ccccc1CN1CCN(C(=O)CCn2ccccc2=O)CC1,-43.85%
13,Cc1cccc(C(=O)N2CCC(C(=O)c3cc(F)ccc3F)CC2)n1,159.7%
14,CC(SCCC(=O)NC(N)=O)c1ccc(F)cc1F (stereo not given),-2.178%
15,CNCc1cc(F)ccc1Oc1ccc(F)cc1F,116%
16,COc1ccc(NC(=O)CSc2nc(C)c(C)c(C)c2C#N)cn1,14.78%
17,c1cnn(CC2CN(CC3CCCC3)CCO2)c1 (stereo not given),7.004%
18,CNC(=O)[C@@H]1C[C@@H](n2cc(-c3ccc(CN4CC=CC4)cc3)nn2)CN1,109.8%
19,N#Cc1ccc(C(=O)N2CCCSCC2CN2CCCC2)cc1 (stereo not given),107.8%
20,O=C(NCc1cc2n(n1)CCCN(Cc1ccc(CO)o1)C2)C1CCC1,-16.23%
21,COCCN(Cc1cccs1)c1nc(CCN)nc2ccccc12,106.1%
22,CS(=O)(=O)N1CCC2(CC1)CC(CC(=O)N1CCCC1)c1ccccc12 (stereo not given),5.675%
23,CC(=O)N1CCN(Cc2ccc(Cl)c(F)c2)CC(O)C1 (stereo not given),3.004%
24,CN(C)Cc1cc(=O)n2c(n1)CN(CC1CC1)CCC2,1.173%
25,CC(=O)N(Cc1ncc(C)o1)C1CCN(CCCc2cnn(C)c2)C1 (stereo not given),5.261%

# Reference: ChEMBL document CHEMBL3988442, “University of Dundee, Small-Polar-MMV Screening Library” (2021)
